Screening results (PubChem BioAssay)
Sampled rows, rich in hits. Any-hit rate of the full collection: about 0.44%.
RmlCD inh mix: mixture blocks RmlC and RmlD coupled enzyme activity. RmlC/RmlD coupled enzyme inhibition, 384-well mixture HTS. hit rate 0.39% among 110,000. inhibition, % at 5.5 µM; in the data active means inhibition above about 30%, passing the limit was not always enough; inconclusive means no clear call, values can overlap the other calls
YopH inh: YopH (Yersinia) phosphatase inhibition; inhibition, % (test concentration not listed); fluorescence Ex485/Em525; hit rate 0.16% among 140,000; AID 898; in the data active means inhibition above about 50%
* marks the source's active call; other numbers are inactive results; ? = inconclusive; / = no result shown.

SMILES | RmlCD inh mix | YopH inh
COc1ccc(-n2c(NC(=O)c3ccco3)c(C#N)c3nc4ccccc4nc32)cc1 | 28.9 | 90.3*
Cc1cnc(NC(=O)c2cc3c(C)nn(Cc4ccccc4Cl)c3s2)s1 | / | -29.5
CCN(CC)c1ccc(/C=N/Nc2cccc(C)c2)c(O)c1 | / | 58.4*
O=C(c1ccco1)[C@@H]1[C@@H]2C(=O)N(c3ccc(F)cc3)C(=O)[C@@H]2C2c3ccccc3C=CN21 (some centres undefined) | 9.2 | 73.7*
CCN1CCc2c(sc(N)c2C#N)C1 | 8.5 | -18.0
COCCNC(=O)c1c(NC(=O)c2ccco2)n(Cc2ccccc2)c2nc3ccccc3nc12 | -44.9 | -12.8
N#Cc1cc2c(nc1SCC(N)=O)CCCCC2 | -8.1 | -5.3
O=C(Cn1cc(CCO)nn1)N1CCNCC1 | -13.4 | /
CCOC(=O)/C=C/C(=O)Nc1ccccc1-c1ccccc1NC(=O)/C=C/C(=O)OCC | / | -33.8
CC(C)(C)c1cc(OC(=O)c2ccncc2)ccc1O | 2.2 | 56.8*
CCN(CC)c1ccc(N=Cc2ccc(N(CC)CC)cc2O)cc1 | 5.0 | -17.2
CC1CCN(CCC(=O)N2CCCc3c2c(=O)oc2ccc(O)cc32)CC1 | -16.6 | 61.2*
COc1ccc(CN2C(=O)[C@H]3Cc4c([nH]c5ccccc45)C(C)(C)N3C2=O)cc1 | -11.9 | /
Oc1ccc(Nc2nc3ccccc3nc2Nc2ccc(O)cc2)cc1 | 93.2 | 70.5*
Nc1cc2nsnc2cc1Br | -3.7 | 99.6*
CC(C)(C)C(=O)[C@@H]1[C@@H]2C(=O)N(Cc3ccccc3)C(=O)[C@@H]2[C@H]2c3ccccc3C=CN12 | 92.7 | 8.8
COC1=C(OC)C(=O)C(CCCCCCCCCCO)=C(C)C1=O | -13.3 | /
COc1ccc(N2CSC3=C(C#N)C(c4ccc(OC)c(OC)c4)CC(=O)N3C2)c(OC)c1 (centres undefined) | 13.3 | 59.9*
C#CCOCCOCCOCCNc1nc(N2CCN(C(=O)C([C@@H](C)CC)n3cc(C(N)CO)nn3)CC2)nc(N2CCN(C(=O)C([C@@H](C)CC)n3cc(C(N)COC(=O)C(F)(F)F)nn3)CC2)n1 (some centres undefined) | -14.2 | /
CCN(CC)c1ccc(/C=N/Nc2ccccc2)c(O)c1 | 38.7 | 50.6*
O=[N+]([O-])c1ccc(/C=N/n2cnc3ccccc32)s1 | / | -9.9
CN(CC(=O)N1CCCc2c1c(=O)oc1ccc(O)cc21)Cc1ccccc1 | 1.8 | 51.0*
CC(C)N(C(=O)COc1ccc(Br)cc1Cl)C(C)C | 3.0 | 52.4*
O=C1CCCCC1c1cccc2ccccc12 (centres undefined) | / | -27.1
COc1ccc(OC)c(NC(=O)Cn2c(=O)n(CC(=O)NCc3ccco3)c(=O)c3ccccc32)c1 | 1.1 | -14.1
SMILES | RmlCD inh mix | YopH inh
CN(C)CCCN1c2ccc([N+](=O)[O-])cc2CCc2cc([N+](=O)[O-])ccc21 | -14.3 | /
CC(C(=O)N1CCc2ccccc21)N1CCc2ccccc2C1 (centres undefined) | -12.9 | -2.5
CC1(c2nnc(-c3ccncc3)o2)CC(c2ccc([N+](=O)[O-])cc2)=NO1 (centres undefined) | 9.4 | /
CCC1(c2ccccc2)C(=O)N(C)C(=O)N(C)C1=O | / | -10.9
Cc1cc(Nc2cc(Cl)nc(Sc3ccc(NC(=O)C4CC4)cc3)n2)n[nH]1 | -11.0 | /
CS(=O)(=O)c1ccc(CNC(=O)C2(C(F)(F)F)C/C(=C\Cc3ccccc3)CCCO2)cc1 (centres undefined) | -8.7 | /
OCC[C@@H]1C[C@H](O)[C@@H](O)[C@]2(CCCCO2)O1 | -10.6 | /
CCC1(CC)C(=O)C2=C3C1[C@H](C(=O)OC)CC(C(=O)OC)C[C@H]3[C@H]1C(=O)N(c3ccccc3)C(=O)[C@H]1[C@H]2C (some centres undefined) | -3.0 | /
CCN(CC)c1ccc(/C=N/NC(=O)OC)c(O)c1 | 17.0 | 1.7
COc1ccc(N2CSC3=C(C#N)C(c4cc(OC)ccc4OC)CC(=O)N3C2)c(OC)c1 (centres undefined) | 5.6 | 69.4*
COC(=O)CC(=O)CSc1nc2c(cc1C#N)CCC2 | 77.0* | 13.3
Cc1nc(C(=O)NCCC(C)C)sc1C1(C)CC(c2ccccc2)=NO1 (centres undefined) | 5.9 | /
CCN(CC)c1ccc(NC(=O)c2cc(OC)cc(OC)c2)c(C)c1 | / | -112.5
N#Cc1sc(=O)[nH]c1Cl | 2.7 | /
COc1ccccc1-c1c(C)nn2c(N3CCN(c4ccccc4OC)CC3)cc(C)nc12 | -2.8 | 1.6
CC1(C)C(=O)OC(c2ccco2)C(C)(C)C1=O (centres undefined) | -1.1 | -6.6
C#C[C@]1(O)CC[C@H]2[C@@H]3[C@H](C)CC4=C(CCC(=O)C4)[C@H]3CC[C@@]21C | -12.2 | /
CC(C)C[C@H](NC(=O)c1nc[nH]c1C(=O)N(C)Cc1ccccc1)C(=O)OCc1ccccc1 | -16.4 | /
O=C(O)CCN1Cc2ccccc2C1=O | 13.6 | -0.6
O=C(c1ccco1)[C@@H]1[C@@H]2C(=O)N(c3ccc(F)cc3)C(=O)[C@@H]2[C@H]2C=Cc3ccccc3N21 | / | 39.5
OCC[C@H]1C[C@@H](O)[C@H](O)[C@@]2(CCCCO2)O1 | -10.9 | /
COc1ccc(O)c(C(C)(C)C)c1 | 10.9 | /
CC(=O)[C@@H]1[C@@H]2C(=O)N(c3ccc(F)c(Cl)c3)C(=O)[C@@H]2C2c3ccccc3C=CN21 (some centres undefined) | 4.3 | 70.6*
COc1ccc(N2CSC3=C(C#N)C(c4cc(OC)c(OC)cc4OC)CC(=O)N3C2)c(OC)c1 (centres undefined) | 6.9 | 41.6
CC1CCCN(Cc2c(O)ccc3c(=O)c(-c4nc5ccccc5s4)c(N)oc23)C1 (centres undefined) | -16.9 | -39.2
SMILES | RmlCD inh mix | YopH inh
O=C(NN=c1c(=O)c2ccccc2c1=O)c1ccccc1 | -62.5 | 68.3*
COc1ccc(/C=N/NC(=O)CCn2cnc(-c3ccccc3)c2-c2ccccc2)cc1OC | / | -4.7
CCCc1cc(=O)oc2cc(C)c(CN3CCCC3)c(O)c12 | / | -52.5
CCOC(=O)c1cc(-c2ccc(C)cc2)n(CCC(=O)N2CCN(c3ccccn3)CC2)c1C | / | -21.2
CC(O)C(O)C(O)C(O)/C=N/NC(=O)c1ccccc1 (centres undefined) | / | -11.4
O=[N+]([O-])c1ccc(/C=C2\CCC(C3=CCCC3)=C2N2CCOCC2)cc1 | / | -17.8
Cc1cc(C)cc(N=Cc2ccc([N+](=O)[O-])s2)c1 | / | 86.3*
O=C(NCCc1ccccc1)c1ccc2c(c1)S(=O)(=O)c1ccccc1C2=O | 3.6 | /
N#CC1=C(N)OC2=C(C(=O)CCC2)[C@]12C(=O)N(CC(N)=O)c1ccccc12 | 13.1 | -50.3
O=C(Cc1ccccc1)N[C@@H](Cc1ccc(O)cc1)C(=O)O | 13.3 | /
O=C(c1ccco1)[C@@H]1[C@@H]2C(=O)N(c3ccc(Br)cc3)C(=O)[C@@H]2C2c3ccccc3C=CN21 (some centres undefined) | 4.2 | 88.0*
CCN(C(=O)c1coc(=O)c(Br)c1)c1ccc2c(c1)OCO2 | 123.8* | 4.2
COCCCn1c(N)c(C(=O)OC(C)COC)c2nc3ccccc3nc21 (centres undefined) | 46.3* | 8.0
